Experimental data: the supplement of paper PMC3334620
Whole data set: some 33,000 sequences, median “E-score (-0.5 to 0.5)” near -0.012, cut for the highest 2% near 0.29. This is one part of a sample in which the highest values are shown more often than they occur.

The sequences below were run against T1, Ybr033w (UniProt P38073) (assay: PBM E-score (8-mer binding enrichment) (E-score (-0.5 to 0.5)); higher = stronger / more preferred TF binding). Settings: protein concentration: 200 nM; construct: GST-full length.
T1 sequence: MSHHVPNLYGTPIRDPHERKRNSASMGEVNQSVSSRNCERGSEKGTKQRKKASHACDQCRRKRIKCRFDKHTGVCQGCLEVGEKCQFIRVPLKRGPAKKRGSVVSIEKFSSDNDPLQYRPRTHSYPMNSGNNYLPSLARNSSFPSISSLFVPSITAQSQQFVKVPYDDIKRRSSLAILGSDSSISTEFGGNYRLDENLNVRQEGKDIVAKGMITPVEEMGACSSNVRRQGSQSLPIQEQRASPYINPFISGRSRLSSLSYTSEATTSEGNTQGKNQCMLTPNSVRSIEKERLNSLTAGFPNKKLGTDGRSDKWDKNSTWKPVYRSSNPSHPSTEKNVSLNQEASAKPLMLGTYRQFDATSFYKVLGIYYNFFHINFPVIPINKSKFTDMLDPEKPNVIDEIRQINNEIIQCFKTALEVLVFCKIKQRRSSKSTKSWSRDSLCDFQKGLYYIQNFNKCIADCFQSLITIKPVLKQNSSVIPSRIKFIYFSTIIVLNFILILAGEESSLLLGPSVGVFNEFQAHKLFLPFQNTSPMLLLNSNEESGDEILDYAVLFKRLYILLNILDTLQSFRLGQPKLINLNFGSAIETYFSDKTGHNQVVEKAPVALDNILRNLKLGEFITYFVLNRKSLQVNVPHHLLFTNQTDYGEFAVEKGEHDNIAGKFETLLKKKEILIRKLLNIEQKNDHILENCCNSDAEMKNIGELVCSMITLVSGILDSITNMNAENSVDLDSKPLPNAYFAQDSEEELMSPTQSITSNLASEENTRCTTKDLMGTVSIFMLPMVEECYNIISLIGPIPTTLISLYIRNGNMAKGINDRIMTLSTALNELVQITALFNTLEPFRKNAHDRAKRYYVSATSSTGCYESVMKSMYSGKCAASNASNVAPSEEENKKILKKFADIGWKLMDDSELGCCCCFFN
Protocol: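 Universal 'all 10-mer' protein binding microarrays (Agilent AMADID 015681) probed with GST-tagged S. cerevisiae TFs (full-length or DBD) made by in vitro transcription/translation (PURExpress), about 100-200 nM. Bound TF was detected with fluorescent anti-GST. Each ungapped 8-mer (which stands for itself and its reverse complement) is scored by the PBM enrichment score (E-score), a modified Wilcoxon-Mann-Whitney statistic from -0.5 to +0.5, computed with the Universal PBM Analysis Suite. Scale: above 0.35 generally sequence-specific binding.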

Sequence | PBM E-score
AGTACAAA | 0.114
AATATTAC | 0.283
CTCAATGC | -0.0435
CATATTAC | 0.17
GTATTTAA | 0.267
CACTAATG | 0.0973
TTGTTAAA | 0.0557
AATGATTA | 0.251
CGCTACAA | 0.111
GCCGGAAC | 0.205
AGAAATTC | 0.178
ATTACTCG | 0.132
ATTTACAA | 0.31
ACCAGGTA | -0.225
AGTTTTCC | 0.216
TCCCCTAA | -0.208
AGTAATAG | 0.218
AGCAGTGG | 0.0536
AGAATTAC | 0.181
GATACCCA | 0.0285
ACCCCCTG | -0.454
GGGTGAGA | -0.224
AAAATTCG | 0.279

Sequence | PBM E-score
GATATTTA | 0.338
CACAATCG | 0.0764
ACATCAGG | 0.038
GAAATAAC | 0.159
AGTTAATA | 0.336
ATTGAAAT | 0.296
AGAAATAT | 0.299
CCTATTAA | 0.139
CACACTGA | -0.19
CATTCTCC | 0.0353
CATCCTGC | -0.163
TAAGTTAA | 0.206
ATATAAAA | 0.242
AACTTGAT | 0.333
GCGGGGAC | -0.22
AATTAAGT | 0.305
CTTAATTC | 0.257
ATCGTTTC | 0.184
GAAAAAAA | 0.37
CTCTTCGA | 0.0693
CTAAACAA | 0.112
AAGGGAGA | -0.166
GATAAATA | 0.4

Sequence | PBM E-score
TTATTAAA | 0.283
ACTATTCG | 0.177
AGCACTAT | 0.0398
AAATGATG | 0.248
AACAATAC | 0.157
TATTTCAA | 0.338
GTTCAGCA | -0.0295
TAAAGTTA | 0.358
CGAACAAA | 0.191
AGACAGGA | 0.246
GTCTAATA | 0.0847
CATATTCA | 0.0595
AAACTCCG | 0.17
ACCAGAGA | 0.0781
TCGTTGAA | 0.122
AGGCTCAT | -0.0489
ATATATCA | 0.0628
AAGATAAG | 0.0844
GATATGGC | -0.161
CCGGAAGA | 0.404
TAGGTGCA | -0.0741
CTATCAGA | -0.0376
CGCTCCTA | -0.101

Sequence | PBM E-score
AACTACTG | 0.126
AGAATTTC | 0.0968
AGTGGTTC | 0.00899
AATAATTC | 0.386
AGTGGTAG | 0.0179
CCTATTTC | 0.124
AATTTTTC | 0.31
AGCCAGGG | -0.362
ACTCAACA | 0.146
ATAACAAG | 0.191
TAATTTAA | 0.343
AAGTCTTA | -0.00514
CAGATATA | 0.175
ATTGAAAC | 0.164
ACTGACGA | -0.0835
AAAAGTTC | 0.373
GAATAAAC | 0.142
AAGATCCG | -0.0767
AAGCTTAC | 0.0655
CATTTACA | 0.197
CTCTGCGC | -0.118
ATTTTCCC | 0.386
CGCTACTA | 0.218

Sequence | PBM E-score
CAAACTGA | 0.14
CAAAATTG | 0.0527
ATTCTTCC | 0.471
GAATAGTA | 0.183
AGATGTCC | 0.0719
AGCTGAAT | 0.135
ACGAGTGC | -0.0558
GTTGAGTA | 0.127
AAATATTT | 0.357
CACCGCTA | -0.0953
CTAATATC | 0.196
AATAACAC | 0.222
CAAGTGGC | 0.0512
AGATCAAC | 0.0509
GAGTAGTA | 0.163
ATGTTCCG | 0.458
AAGTTTAT | 0.333
AGCTCTTC | 0.0781
AAATTAAT | 0.314
TAACCAAA | 0.186
